This is a sample that favours compounds with a hit; in the whole collection about 1.6% have one here.
KCNQ2 block: blocks the rat KCNQ2 potassium channel; O88943; CHO-K1 KCNQ2, FluxOR thallium flux, 20 min; stronger effect = lower value; B-score at 10 µM; 1.1% of 310,000 active; AID 2156;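 active = fluorescence ratio B-score at most minus 3 library SDs, with starting brightness B-score within 2 library SDs, cut at about -5.5 in these data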
KCNQ2 enhance: KCNQ2 (rat) channel potentiation; O88943; CHO-K1 KCNQ2, FluxOR thallium flux fluorescence; stronger effect = higher value; B-score at 10 µM; 0.54% of 310,000 active;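 active = fluorescence ratio B-score at least 3 SD of library B-scores, with initial fluorescence B-score within 3 of them, cut at about 5.3 in these data; same plate scores as AID 2156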;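 note: B-score of peak minus minimum over baseline fluorescence ratio after K+ and Tl+ stimulus; positive B-score means potentiation of KCNQ2 with more thallium influx and brighter signal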
Kir21 confirm: confirmation of mouse Kir2.1 potassium channel inhibitors; shares compounds with KCNQ2 enhance; Kir2.1-expressing cells, FluxOR thallium flux fluorescence; stronger effect = lower value; Tl flux remaining, % of negative control (stronger effect = lower value), % at 10 µM; 41% of 2,300 active; AID 2032;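 active = Primary-screen hit whose thallium flux fell at least 3 control SD below untreated wells in both duplicates, with normal baseline fluorescence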;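 note: 0% = blank wells without stimulus and 100% = stimulated no-compound controls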
HEK293 ctr: parental HEK293 activity in Kir2.1 inhibitor counter-screen | AID 2105 | 19% of 2,300 active | shares compounds with KCNQ2 enhance | parental HEK293 cells, FluxOR thallium flux fluorescence; 0% = unstimulated blank wells | FluxOR signal as % of negative control (100 = no effect), % at 10 µM;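 active = dye signal at least 3 control SD above or below untreated wells in both duplicates, raw fluorescence within 3, either direction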;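 note: percent is based on the flux ratio of peak minus minimum fluorescence over baseline F0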
CHO-K1 Tl ctr: counter-screen for KCNQ2 potentiators: effect in parental CHO-K1 cells; shares compounds with KCNQ2 enhance; FluxOR thallium flux fluorescence; zero = vehicle mean+3SD, 100% = vehicle-minus-blank window; activity increase over 3SD of controls, % at 10 µM; 43% of 1,200 active;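 active = signal rise of at least 3 SD above the untreated control mean, in both duplicate wells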;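 note: counter screen of KCNQ2 potentiator hits so any rise reflects channel-independent effects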
KCNQ1 sel pot: human KCNQ1 counter-target activity of KCNQ2 potentiators | activation over 3SD threshold, % at 10 µM | 28% of 1,200 active | AID 2283 | shares compounds with KCNQ2 enhance | CHO KCNQ1 stable, FluxOR thallium flux fluorescence; beyond 3SD, as % of vehicle-control signal;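 active = fluorescence ratio rise of at least 3 SD of vehicle wells above their mean, in both replicate wells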;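 note: 0% = vehicle mean plus 3 SD and 100% = vehicle minus unstimulated blank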
KCNQ2 pot confirm: confirmation of rat KCNQ2 potassium channel potentiators; shares compounds with KCNQ2 enhance; potentiation, less the hit threshold, % at 10 µM; CHO-KCNQ2 cells, FluxOR thallium flux fluorescence; 68% of 1,200 active;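 active = fluorescence ratio rising 3 SD or more over the vehicle control mean in both replicates, plus primary screen hit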;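 note: peak minus minimum thallium fluorescence divided by baseline after K/Tl stimulus; 0% = vehicle mean plus 3 SD and 100% = vehicle minus unstimulated blank difference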
Kir21 spec: mouse Kir2.1 off-target activity of KCNQ2 potentiators; activity over 3SD threshold, % at 10 µM; AID 2345; HEK293 Kir2.1, FluxOR thallium flux fluorescence; shares compounds with KCNQ2 enhance; 2% of 1,200 active;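 active = fluorescence ratio rise of at least 3 SD above the vehicle-control mean, seen in both replicates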;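 note: 0% = vehicle mean plus 3 SD and 100% = vehicle minus no-stimulus blank window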
KCNQ2 W236L pot: potentiates the retigabine-insensitive rat KCNQ2 W236L mutant channel. 10% of 940 active. shares compounds with KCNQ2 enhance. current increase over 3SD of negative controls (%), stronger effect = higher value, % at 25 µM. AID 2558. CHO KCNQ2-W236L, automated patch clamp current;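 active = current increase at least 3 SD of the untreated controls above them in both duplicate recordings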
Target sequence (O88943 whole entry W236L, looked up): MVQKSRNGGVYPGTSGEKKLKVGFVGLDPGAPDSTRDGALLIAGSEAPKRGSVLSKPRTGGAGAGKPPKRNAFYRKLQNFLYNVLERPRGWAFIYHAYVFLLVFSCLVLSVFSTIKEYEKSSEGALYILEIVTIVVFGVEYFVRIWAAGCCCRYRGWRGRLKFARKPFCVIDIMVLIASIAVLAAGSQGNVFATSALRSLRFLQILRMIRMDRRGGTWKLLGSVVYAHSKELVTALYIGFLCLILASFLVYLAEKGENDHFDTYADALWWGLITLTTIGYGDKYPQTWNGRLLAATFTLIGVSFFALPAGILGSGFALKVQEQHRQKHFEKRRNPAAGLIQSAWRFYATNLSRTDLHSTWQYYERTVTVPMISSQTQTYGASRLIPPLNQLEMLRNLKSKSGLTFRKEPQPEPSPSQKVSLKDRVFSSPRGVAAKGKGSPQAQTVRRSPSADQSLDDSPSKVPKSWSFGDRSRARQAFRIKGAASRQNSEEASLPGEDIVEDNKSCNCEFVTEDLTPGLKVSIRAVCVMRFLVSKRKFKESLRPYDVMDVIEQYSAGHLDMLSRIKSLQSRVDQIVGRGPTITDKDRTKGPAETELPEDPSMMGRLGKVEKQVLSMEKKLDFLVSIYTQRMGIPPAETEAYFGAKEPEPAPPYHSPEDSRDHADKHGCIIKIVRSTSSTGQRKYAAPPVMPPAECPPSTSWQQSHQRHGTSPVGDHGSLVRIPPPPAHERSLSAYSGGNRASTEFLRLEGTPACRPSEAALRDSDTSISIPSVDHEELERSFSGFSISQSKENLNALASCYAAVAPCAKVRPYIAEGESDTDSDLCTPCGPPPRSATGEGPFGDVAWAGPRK
Active calls of the source: *; i = inactive; x = no result given.

SMILES	KCNQ2 block	KCNQ2 enhance	others
COc1ccc(CNCCC(c2ccc(OC)cc2)c2ccccc2OC)cc1 (configuration not stated)	i	x	Kir21 confirm=38%*;HEK293 ctr=i
O=C(COC(=O)CC(c1ccccc1)c1ccccc1)NCc1ccc(Cl)cc1	i	x
CCOc1cc(N2CCOCC2)c(OCC)cc1NC(=O)CCC1CCCC1	i	25*	Kir21 confirm=i;HEK293 ctr=i;CHO-K1 Tl ctr=0.0*;KCNQ1 sel pot=220*;KCNQ2 pot confirm=112*;Kir21 spec=-37;KCNQ2 W236L pot=i
O=C(OCC(=O)N1CCC(Cc2ccccc2)CC1)c1ccccc1	i	0.04
O=C(CSc1nnc(SCc2ccc(Cl)cc2)s1)N/N=C/c1ccc(Cl)cc1Cl	i	x
CC(C)O/C(=N\S(=O)(=O)c1ccc(Cl)cc1)c1ccccc1	i	x	Kir21 confirm=66%*;HEK293 ctr=i
CCOC(=O)C1CCN(C(=O)COC(=O)c2ccc(=O)n(Cc3ccccc3)n2)CC1	i	x
CCn1nc(NC(=O)c2ccccn2)c2cc3cc(C)ccc3nc21	i	1.1
Cc1ccc(OCc2cc(C(=O)N(C)Cc3cnn(-c4ccccc4C)c3)no2)cn1	i	2.5
CCCCOC(=O)c1ccc(NC(=O)COC(=O)CSc2nc(C)cc(C)n2)cc1	i	2.8
CC(C)c1cccc(C(C)C)c1NC(=O)COC(=O)C1=COCCO1	i	x
Nc1c(-c2ccccc2Cl)cnn1-c1cccc([N+](=O)[O-])c1	i	5.3*	Kir21 confirm=i;HEK293 ctr=127%*;CHO-K1 Tl ctr=-20;KCNQ1 sel pot=-33;KCNQ2 pot confirm=2.3*;Kir21 spec=-25;KCNQ2 W236L pot=i
COc1ccc(CCNCC(O)COc2cccc(Br)c2)cc1OC (configuration not stated)	i	x
Cc1cc(NC(=O)Nc2cccc(Cl)c2)n(-c2ccccc2)n1	i	1.1
COc1ccccc1NC(=O)C(C)NC(c1ccccc1)c1ccccc1 (configuration not stated)	i	1.4
Cc1ccc(-c2nnc(N3CCC(C)CC3)c3ccccc23)cc1	i	x
O=C(CN1CCC(Cc2ccccc2)CC1)NCCc1ccc(F)cc1	i	16*	CHO-K1 Tl ctr=69*;KCNQ1 sel pot=-19;KCNQ2 pot confirm=56*;Kir21 spec=-90;KCNQ2 W236L pot=i
C[C@H](NC(=O)CCCOc1ccc(Cl)cc1Cl)c1nnc2ccccn12	i	1.2
S=C(NCCCN1CCOCC1)NC1CC1	i	0.18
CN1CCN(c2ccc(C(CC(N)=O)NC(=O)Cc3cccc4ccccc34)cc2[N+](=O)[O-])CC1 (configuration not stated)	i	x
O=C(Nn1cc(C(=O)Nc2ccccc2F)c2ccccc2c1=O)c1cnccn1	i	x
C=CCn1c(SC(C)CC)nc(O)cc1=O (configuration not stated)	i	0.27
N#CC1=C(N)N(c2ccccc2)C(c2cccc([N+](=O)[O-])c2)C1(C#N)C#N (configuration not stated)	i	x	Kir21 confirm=59%*;HEK293 ctr=72%*
O=C(CCCCCC(=O)N(CCO)CCO)N(CCO)CCO	i	1.4
CC(c1ccccc1C(O)c1ccccc1)N(C)C (configuration not stated)	i	0.59
